Source: patent publication US20200071711, “MODULAR CONSTRUCTION OF SYNTHETIC GENE CIRCUITS IN MAMMALIAN CELLS USING MATHEMATICAL MODELING OF CLOSED LOOP TRANSCRIPTIONAL REPRESSORS” (Tsinghua University, published 2020)

Tests used:
TALER22 = molecular target: T1, TALER22 (synthetic, UniProt P14727 SEQ:1-806); experiment: cell_activity; HEK293, two sites flanking CMVmini; settings: tags: EYFP-2A upstream, SV40 NLS; dsDNA, one strand shown
T1 chain: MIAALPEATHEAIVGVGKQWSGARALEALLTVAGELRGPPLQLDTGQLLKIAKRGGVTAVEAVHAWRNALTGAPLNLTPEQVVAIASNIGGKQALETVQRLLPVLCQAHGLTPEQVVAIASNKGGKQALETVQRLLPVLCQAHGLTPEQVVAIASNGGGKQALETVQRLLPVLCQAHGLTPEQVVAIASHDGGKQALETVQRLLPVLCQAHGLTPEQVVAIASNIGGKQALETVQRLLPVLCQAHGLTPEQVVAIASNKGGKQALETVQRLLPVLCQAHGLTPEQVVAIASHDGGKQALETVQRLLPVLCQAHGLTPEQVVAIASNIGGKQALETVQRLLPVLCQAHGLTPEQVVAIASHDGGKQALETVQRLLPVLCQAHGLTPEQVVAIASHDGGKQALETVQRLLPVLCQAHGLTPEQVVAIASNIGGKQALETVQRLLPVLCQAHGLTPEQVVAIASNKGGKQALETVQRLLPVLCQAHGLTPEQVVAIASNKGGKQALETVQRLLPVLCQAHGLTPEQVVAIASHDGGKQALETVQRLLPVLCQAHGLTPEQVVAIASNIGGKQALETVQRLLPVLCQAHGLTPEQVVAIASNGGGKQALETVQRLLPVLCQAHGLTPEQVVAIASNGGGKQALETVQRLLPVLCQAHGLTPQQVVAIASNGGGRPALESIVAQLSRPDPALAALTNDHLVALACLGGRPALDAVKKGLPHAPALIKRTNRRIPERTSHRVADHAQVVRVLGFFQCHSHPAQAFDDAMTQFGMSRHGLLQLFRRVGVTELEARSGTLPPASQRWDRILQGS

TALER23 = molecular target: T2, TALER23 (synthetic, UniProt P14727 SEQ:1-806); experiment: cell_activity; HEK293, two sites flanking CMVmini; settings: tags: EYFP-2A upstream, SV40 NLS; dsDNA, one strand shown
T2 chain: T1 chain

Row | Sequence | binding signal (TALER22) [fold repression] | binding signal (TALER23) [fold repression]
1 | TAGTCAGCACCAGGCATTT | 4.66 | –
2 | TCCGGATGCTCCTCTTAAT | – | 2.2
